The values below come from PubChem BioAssay (NCI).

About 83,000 compounds went through this panel and 20% of them were active in at least one assay; those are over-represented in the sample as a whole.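 Single-dose data. Exposure time 48 hours. Values below 10 considered active.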 Values without a mark were called inactive. Activity calls are given as the source filed them.

This test concerns HL-60(TB) leukemia. The experiment in a line: NCI-60 one-dose screen, 48 h (100 = growth as untreated, 0 = no growth, -100 = all killed). The following applies: 10 µM unless noted.
`COc1ccc(C(C#N)=C2C=CC(=NO)C=C2)cc1`: the growth was 52.4%.

For the compound `COc1ccc(Nc2ccnc(NCCNc3ccnc4cc(Cl)ccc34)n2)cc1`, the growth is 39%. `O=c1[nH]ccc2nc(N3CCC(O)CC3)nc(Nc3cccc(C(F)(F)F)c3)c12`: the growth is 29.6%. The value for `CC[C@H]1OC(=O)[C@H](C)[C@@H](O[C@H]2C[C@@](C)(OC)[C@@H](O)[C@H](C)O2)[C@H](C)[C@@H](O[C@@H]2O[C@H](C)C[C@H](N(C)C)[C@H]2O)[C@](C)(O)C[C@H](C)CN(C)[C@H](C)[C@@H](O)[C@]1(C)O` was 89.9%; that for `O=S(=O)(Nc1ccc(OC(F)F)cc1)c1ccc(-c2cnc(C3CC3)o2)cc1` was 64.7%; that for `CCN(CC)CCSC(=O)C(O)(c1ccccc1)C1CCCC1` (stereo not given) was 94%.

For the compound `COc1ccc(N=C(c2ccccc2)C2C(=O)c3ccccc3C2=O)cc1`, the growth was 61.3%. `Cc1ccc(Cc2cnc(NC(=O)/C=C/c3ccc(C)o3)s2)cc1`: the growth was -33% (active). In the case of `Cc1cc(C)c(NC(=O)c2sc3nc4c(cc3c2N)C(=O)CCC4)c(C)c1`, the growth is 14.6%. Regarding `C=CCCC(=O)N1C=CC(=O)[C@H](O)[C@@H]1/C=C/c1ccccc1`, the growth was 32.2% [100 µM]. `Cc1[nH]cnc1/C=C1\SC(N2CCCCC2)=NC1=O`: the growth was 96.4%. Under `O=C(CSc1nnc(-c2ccc(Cl)cc2)o1)Nc1ccc(C(=O)/C=C/c2ccccc2)cc1` stands 97.1%. With `COc1cc(CNC(=O)Cc2ccccc2)ccc1OCc1cn(-c2ccc(F)cc2)nn1`, the growth is 104%.

Consider `COS(=O)(=O)c1ccc(Br)cc1`, for which the growth is 122%. Under `N#CC1=C(N)Oc2c(ccc3cccnc23)C1c1ccccc1` (stereo not given) stands 13.3%; under `O=[N+]([O-])/C(=C/C=C/c1ccccc1)c1ccccc1`, -2.71% (active); under `COc1cc(/C=C/C(=O)c2ccc(Cl)cc2)ccc1OS(=O)(=O)c1ccc(C)cc1`, 75.2%. As for `CC(C)CC(NC(=O)CN(Cc1ccccc1)S(C)(=O)=O)C(=O)O` (stereo not given), the growth is 94.8%. Take `CCSc1ccc(C2C(Br)C(=O)N2c2cc(OC)c(OC)c(OC)c2)cc1` (stereo not given): the growth was -9.14% (active).

Consider `Nc1cc2c3c(cccc3c1)C(=O)N(CCN1CCCC1)C2=O`, for which the growth is 1.24% (active). Turning to `NNCCc1ccc(NC(=O)CCCc2ccc(C(=O)Nc3ccccc3N)cc2)cc1`, the growth was 32.6%. Regarding `COc1ccc(CNc2c3ccccc3nc3ccccc23)cc1OC`, the growth is 12.7%. Take `Brc1cccc(-c2cc(-c3ccc4c(c3)OCCCO4)[nH]n2)c1`: the growth is 47.7% [25 µM]. For `COc1ccc(-c2nc(/C=C3/C(=O)Nc4ccc(F)cc43)c3ccccn23)cc1`, the growth is 61.6%. Consider `CN(C)c1ccc(/C=N/NC(=O)c2cccc3ccccc23)c(Cl)c1`, for which the growth was -2.75% (active).

On to `O=C1Nc2ccccc2/C1=N/N=C/c1ccc(OC2OC(CO)C(O)C(O)C2O)cc1` (stereo not given), for which the growth was 101%.

Take `COc1c(-c2c3sc(=O)[nH]c3nc3c2c(=O)[nH]n3C(C)C)cc2c(c1OC)OCO2`: the growth was 93.8%. In the case of `CSc1nc(NCc2ccccc2)c(C#N)c(-c2cccc([N+](=O)[O-])c2)n1`, the growth is 107%.

On to `Cc1ccc(C(=O)C(Br)C(Br)c2ccccc2)cc1` (stereo not given), for which the growth was 45.1%.

Turning to `O=C(N/N=C/c1cc2ccccc2c2ccccc12)c1cc(O)c(O)c(O)c1`, the growth is 39.9%. Under `COc1ccc(C2CC(c3cccs3)=NN2c2ccc(S(=O)(=O)NC(=O)NCc3cccc(OC)c3)cc2)cc1` (stereo not given) stands 103%; under `O=C(O)c1cn(C2CC2)c2cc(N3CCN(C(=O)CSc4nnc(-c5ccc(Cl)cc5)n4-c4ccccc4)CC3)c(F)cc2c1=O`, 91.1%; under `CC(=O)Nc1ccc2nc3ccc(NC(C)=O)cc3[n+](-c3ccccc3)c2c1`, 4% (active). In the case of `COc1ccc(C2CC(c3ccc(OC)cc3O)=NN2c2ccc(S(N)(=O)=O)cc2)cc1` (stereo not given), the growth was -23.2% (active). As to `CCCCCCCCCCCCCCCC(=O)OC1[C@@H](OC(=O)CCCCCCCCCCCCCCC)[C@@H](C(=O)N[C@@H](CCCCN)C(=O)OC)O[C@H]1n1cnc2c(=O)[nH]c(NC(=O)C(C)C)nc21` (stereo not given in full), the growth was 98.3%.

On to `O=C(Cn1cc(CO)nn1)Nc1nc2ccccc2s1`, for which the growth is 97.1%.

On to `CN(C)c1ccc(C#Cc2c(F)cccc2Cl)cc1`, for which the growth was 79%. `O=C(Nc1ccc(Cl)cn1)C1(c2ccccc2)CCCCC1`: the growth is 51.5%. As for `Cc1ccc(N=NC2C(=O)N(c3ccc(Cl)cc3)N(c3ccc(Cl)cc3)C2=O)cc1`, the growth was 103%. As for `CCOC(=O)[C@H](CSSc1ncnc2cc[nH]c12)NC(=O)[C@@H](C)c1ccc2cc(OC)ccc2c1`, the growth was 7.65% (active).
